RORgamma inh = inhibitors of mouse ROR gamma transcriptional activity; P51450; Drosophila S2 Gal4-RORgamma UAS-luciferase reporter, 20 h; Potency, µM (highest dose often 53.6 µM), for inactives: at the highest dose activity change, negative = inhibition, hits mostly inhibitors; actives 5.4% (n = 310,000); AID 2551; also: potency is read from the fitted curve at half-maximal effect; nearly all actives have a fitted effect of over 60% in size
Target sequence (P51450 whole entry, looked up, the tested form may be a part): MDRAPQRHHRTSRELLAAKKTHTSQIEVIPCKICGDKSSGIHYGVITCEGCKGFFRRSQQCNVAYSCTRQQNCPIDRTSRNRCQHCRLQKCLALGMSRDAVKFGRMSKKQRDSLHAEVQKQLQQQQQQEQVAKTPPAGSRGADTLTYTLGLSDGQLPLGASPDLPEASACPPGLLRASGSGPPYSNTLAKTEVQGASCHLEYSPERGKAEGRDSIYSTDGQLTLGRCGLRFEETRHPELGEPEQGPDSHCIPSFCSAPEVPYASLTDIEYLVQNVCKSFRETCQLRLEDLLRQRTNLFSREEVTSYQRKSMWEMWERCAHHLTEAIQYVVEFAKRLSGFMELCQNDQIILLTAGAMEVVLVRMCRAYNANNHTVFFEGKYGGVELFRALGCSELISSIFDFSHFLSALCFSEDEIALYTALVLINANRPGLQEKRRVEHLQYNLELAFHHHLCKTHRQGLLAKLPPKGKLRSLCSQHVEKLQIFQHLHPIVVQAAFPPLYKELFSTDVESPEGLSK
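ROR gamma transcriptional activity was tracked as Gal4-UAS luciferase output in stably transfected Drosophila Schneider cells, with compound added 1 hr before 700 uM copper sulfate induction and a 20 hr ambient-temperature incubation.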
PKM2 activator = activators of human pyruvate kinase M2; actives 0.34% (n = 260,000); purified PKM2, Kinase-Glo ATP luminescence, activation; response scale: 0% is enzyme alone, no compound; Potency, µM (doses to about 57.5 µM), inactives show top-dose activation, most hits filed as activators; P14618; also: potency is read from the fitted curve at half-maximal effect; nearly all actives have a fitted effect of over 55% in size
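Purified hPK-M2 (>95%) run at intermediate activity with 0.1 mM ADP and 0.5 mM PEP in 50 mM imidazole pH 7.2, KCl, MgCl2; 1 h room temperature. ATP formed read by Kinase-Glo luminescence; normalized to uninhibited and no-enzyme controls.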
CtBP-E1A blk = inhibitors of CtBP/E1A interaction. activity change, % (no concentration beside the values). actives 0.49% (n = 340,000). AlphaScreen GST-E1A/His-CtBP binding, 1536-well; hits give low values; in the data active = activity change below about -65%; inconclusive = mostly about -30% to -63%
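Protein mix (5X: 125 nM each GST-E1A, His-CtBP) was incubated with pinned compound 2 h at 37 deg C in dark, in 50 mM Tris pH 8.0 buffer with 300 mM NaCl. Glutathione donor and nickel acceptor beads followed; AlphaScreen signal read after 1 h.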
VP16 counter = inhibits Gal4-VP16 luciferase reporter, ROR gamma counter-screen. actives 3.5% (n = 310,000). Drosophila S2 Gal4-VP16 UAS-luciferase, luminescence, 20 h. AID 2546. Potency, µM (titrated, usually from 53.6 µM), for inactives: at the highest dose activity, negative = inhibition, usual class: inhibitors;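 also: Gal4-VP16 expression switched on by copper sulfate through the metallothionein promoter; potency is read from the fitted curve at half-maximal effect; nearly all actives have a fitted effect of over 50% in size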
Six1-Eya2 blk = Six1/Eya2 interaction inhibition. activity change, % (concentration not given with the values). AlphaScreen GST-Six1/His-Eya2 binding, biochemical; hits give low values. Q15475+O00167. actives 0.56% (n = 360,000); in the data active = activity change below about -65%; inconclusive = mostly about -30% to -63%
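Compounds are tested against tagged Six1 and Eya2 proteins bridged by glutathione donor and nickel acceptor beads; after a one-hour incubation at 37 °C without light, AlphaScreen emission is recorded.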
Starred values were filed as active, the others as inactive; ? = inconclusive; · = not tested or not shown; [ ] = dose if it differs, or a comment. Most compounds without a hit are left out; they make up all but 5.6% or so of the library. Unless noted, calls follow the shape of the dose curve; as a rule, active = well fitted curve in the direction sought with a large enough effect; inconclusive = small, poorly fitted or top-dose-only effect, or another doubt; inactive = no such curve, though single readings can be large; an effect the other way counts as inactive or inconclusive. % is scaled to controls: 0 for no effect and ±100 for the full control effect.

SMILES	RORgamma inh	PKM2 activator	CtBP-E1A blk	VP16 counter	Six1-Eya2 blk
Cc1ccc(C2CC2c2n[nH]c(=S)n2-c2cccc(Cl)c2)cc1 (stereo not drawn)	2.5µM*	-3%	6	7.1µM*	1
COc1cccc(Cn2c(=O)c(-c3cn(C)c4ccccc34)nc3cnc(N4CCNCC4)nc32)c1	20µM*	·	·	?	·
O=C(/C=C/c1ccnc2ccccc12)c1cccs1	?	-17%	3	14µM*	-8
C[C@@H](NC(=O)c1nc[nH]c1C(=O)NCC(=O)OC(C)(C)C)c1ccccc1	10µM*	0%	0	?	0
CCNC(=S)NNC(=O)CCn1cc(C)cn1	6.3µM*	14%	-7	?	-3
COc1ccccc1NC(=S)NC1CCC(CC2CCC(NC(=S)Nc3ccccc3OC)CC2)CC1 (stereo not drawn)	3.5µM*	-11%	-4	3.2µM*	-9
Cc1ccc(-n2nc3ccc(NC(=S)NC(=O)/C=C/c4ccco4)cc3n2)cc1	3.2µM*	-5%	-14	?	-10
Cc1nc(C)n(CC(=O)N2CCCC(C(=O)c3cccc4ccccc34)C2)n1 (stereo not drawn)	2%	2%	5	3%	2
CC(/C=C/c1ccco1)=N\NC(=O)c1cc(Cl)ccc1O	8.9µM*	1%	-24	?	-9
COc1ccc(NC(=O)NC2(C(=O)N3CCN(C)CC3)CCCCC2)cc1	2%	·	6	-1%	-3
C/C(=C/c1ccccc1)C(=O)N1CCN(c2ccc(F)cc2)CC1	-40%	3%	·	1%	4
COc1ccc(CCNC(=S)NC(=O)c2ccccc2)cc1OC	4.5µM*	5%	-9	7.1µM*	-11
CC(Nc1ncnc2ccccc12)c1ccccc1 (stereo not drawn)	?	-9%[11.5 µM]	9	2.8µM*	-4
O=C(Nc1nnc(-c2ccccc2Cl)o1)c1ccco1	2.8µM*	-11%	-10	5µM*	-11
COc1cc(NS(=O)(=O)c2ccc(OC)c(C)c2C)c(OC)cc1Cl	?	2%	-15	6.3µM*	-11
CCOc1ccc(C(C)NC(=O)C2CCCC2)cc1 (stereo not drawn)	-3%	-10%	0	1%	-2
CCN1/C(=C2\C(=O)N(C)C(=S)N2C)C=Cc2cc(C)ccc21	-35%	-32%	-7	-19%	-17
CC1CC(C)(C)Nc2ccc(OC(=O)c3ccco3)cc21 (stereo not drawn)	5µM*	9%	-12	2.5µM*	-21
COc1ccc(-n2c(-c3ccc(Br)cc3)nc(=S)c3c2CCCC3)cc1	7.9µM*	16%	0	10µM*	5
Cc1cccn2cc(-c3c[nH]c4ccccc34)nc12	-24%	-36%	-2	-15%	-16
O=S(=O)(NC(=NCCc1ccc(Cl)cc1)c1ccccc1Cl)c1cccs1	22%	-2%	0	3%	-3
COC(=O)N/N=C/c1cc(N=Nc2ccccc2Cl)ccc1O	4µM*	-2%	-4	16µM*	-7
Cc1ccc(/C=N/NC(=O)c2ccoc2C)s1	?	-47%	8	?	4
CC(C)=CCC/C(C)=C/CO/N=C1/C[C@@H](O)[C@@H](O)[C@@H]2[C@@H]3C(=O)N(Cc4ccccc4)C(=O)[C@H]3CC[C@@H]12	-6%[10 µM]	·	·	-2%[10 µM]	·
CC(C)C(NC(=O)c1ccc(Cl)c([N+](=O)[O-])c1)C(=O)NCc1ccccn1 (stereo not drawn)	·	·	3	·	6
SMILES	RORgamma inh	PKM2 activator	CtBP-E1A blk	VP16 counter	Six1-Eya2 blk
N#Cc1cnc(SCCc2ccccc2)nc1N	8%[0.365 µM]	5%	22	·	11
Cc1nc(CN2CCN(Cc3nc(C(c4ccccc4)c4ccccc4)no3)CC2)cs1	-9%	3%	-5	-10%	-2
COc1ccc(-c2nc3cnc(N4CCNCC4)nc3n(Cc3ccc(F)cc3)c2=O)cc1	-25%	·	·	-10%	·
CCC1CCCCN1CC(=O)Nc1cc(C)nn1-c1nc(C)cc(C)n1 (stereo not drawn)	0.4µM*	-1%	-7	1.3µM*	-9
Cc1c(Cl)cccc1NC(=S)NCc1cccn1C	4.5µM*	9%	-10	18µM*	-6
CCCCN1C(=S)NC[C@@H]1Cc1ccc(O)cc1	6%	-3%	4	-9%	-6
Cc1ccc(C)c(NC(=S)N/N=C2/CCCCc3ccccc32)c1	1.6µM*	8%	-14	6.3µM*	?
O=[N+]([O-])c1ccc(Cl)c(/C=N/n2c(COc3ccccc3)n[nH]c2=S)c1	?	-17%	24	-2%	9
O=C(N/N=C1\CCc2ccccc21)c1ccc(O)cc1	25%	-21%	-2	-1%	1
Cc1ccc(C(=O)/C=C/C(=O)c2ccc(C)cc2)cc1	5µM*	?	-13	?	-2
Cc1ccc(C(=O)/C=C2/NC(=O)CS2)cc1	?	-2%	-1	?	-2
CN(C)C(CNC(=O)C1CCN(C(=O)/C=C/c2ccccc2)CC1)c1ccccc1 (stereo not drawn)	29%	·	-5	-18%	18
O=C(CCCSc1ccccc1)Nc1nc(-c2ccco2)c(-c2ccco2)s1	-27%	18µM*	-23	?	?
CCOC(=O)C1CCN(C(=O)c2cc(C(C)(C)C)nn2Cc2ccccc2)CC1	10%	1%	5	-10%	5
O=C(OCC(=O)N1CCOCC1)c1cc(-c2ccccc2)nc2ccccc12	·	·	14	·	12
O=C(O)/C=C/c1ccc(-n2ccnc2)cc1	14%	3%	10	5%	6
CC(NC(=O)COC(=O)CNS(=O)(=O)/C=C/c1ccccc1)c1ccccc1 (stereo not drawn)	·	·	·	·	14
COc1ccc(NC(=O)c2ccc(-c3ccc(-c4noc(C)n4)cc3C)cc2)cc1OCCN(C)C	14µM*	·	·	?	·
COc1cccc(-c2nnc(NC(=O)c3ccc4ncsc4c3)o2)c1	0.56µM*	-2%	-16	0.56µM*	-30
O=C(O)COc1ccccc1C(Nc1cccnc1)c1cc(Cl)c2cccnc2c1O (stereo not drawn)	12%	21%	-91*	-8%	-67*
Cc1cc(C)n(-c2nc(NCc3cccnc3)c3c4c(sc3n2)COC(C)(C)C4)n1	4µM*	0%	-20	6.3µM*	-15
Nc1c(Cl)ncnc1NCCc1ccc(O)cc1	-4%	-1%	3	7.9µM*	4
COCc1c(C(=O)OCc2nc3ccsc3c(=O)[nH]2)oc2ccccc12	·	·	3	·	-3
Cc1cccc2sc(NNC(=O)c3cc(-c4cccs4)nc4ccccc34)nc12	0.25µM*	-9%	-1	18µM*	-2
Fc1ccccc1Cn1nnc2c(NCCc3ccccn3)ncnc21	32%	13µM*	3	-1%	2
CC(=O)C1=C(c2ccc(Br)cc2)C(=O)c2ccccc2C1=O	14µM*	-2%	-9	6.3µM*	-25
O=C(CN(c1cccc(C(F)(F)F)c1)S(=O)(=O)c1ccc(Cl)c([N+](=O)[O-])c1)NCc1ccc(F)cc1	-31%	0%	10	?	1
COc1ccc(NC(=O)Nc2cccc(C)n2)cc1	0%	-1%	-1	-3%	-9
COc1ccc(NC(=O)C/C(C)=N/NC(=O)c2cccs2)c([N+](=O)[O-])c1	20µM*	10%	-22	18µM*	-20

Compound activity: PubChem BioAssay, National Center for Advancing Translational Sciences (NCATS)
